ELG1 genotox: qHTS screen for small molecules that induce genotoxicity in human embryonic kidney (HEK293T) cells expressing luciferase-tagged ELG1; AID 504466, 2011; Potency, µM (doses to about 46 µM), for the others: top-dose activity change, positive = activation, usual class: activators; HEK293T ELG1-luciferase reporter, luminescence, 16 h; 1.3% of 330,000 active; note: % of control where 0% means no effect; nearly all actives have a fitted effect of over 60% in size
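16 hr compound incubation (37 °C, 5% CO2) of HEK293T cells carrying luciferase-tagged ELG1; luciferase then measured by ONE-Glo luminescence after 30 min at RT.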
SMN2 splice up: qHTS Assay for Enhancers of SMN2 Splice Variant Expression; HEK293 SMN2-luciferase splicing reporter, luminescence, 30-36 h; Potency, µM (top dose mostly 46.1 µM), inactives show top-dose activity change, positive = activation, actives largely listed as activators; 2.8% of 210,000 active; AID 1458, 2008; note: % of control where 0% means no effect; nearly all actives have a fitted effect of over 55% in size
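HEK293 cells carry an SMN2 […]–luciferase reporter in which exon 7 inclusion puts luciferase in frame. Cells were plated 10-12 h before compound addition, then incubated 30-36 h at 37C. ONE-Glo luminescence was read; sodium butyrate at 4.5 mM final served as control.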
FLuc modulator: qHTS profiling assay for firefly luciferase inhibitor/activator using purifed enzyme and Km concentrations of substrates (counterscreen for miR-21 project); Luciferin 4-monooxygenase (Photinus pyralis), P08659; purified FLuc, Km substrates, luminescence inhibition; Potency, µM (highest dose often 57.5 µM), without a hit: at the highest dose activity change, negative = inhibition, most hits filed as inhibitors; 6.9% of 360,000 active; AID 588342, 2011;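 note: plate controls were vehicle for no effect and reference inhibitor for full effect; nearly all actives have a fitted effect of over 55% in size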
Target sequence (P08659 whole entry, looked up): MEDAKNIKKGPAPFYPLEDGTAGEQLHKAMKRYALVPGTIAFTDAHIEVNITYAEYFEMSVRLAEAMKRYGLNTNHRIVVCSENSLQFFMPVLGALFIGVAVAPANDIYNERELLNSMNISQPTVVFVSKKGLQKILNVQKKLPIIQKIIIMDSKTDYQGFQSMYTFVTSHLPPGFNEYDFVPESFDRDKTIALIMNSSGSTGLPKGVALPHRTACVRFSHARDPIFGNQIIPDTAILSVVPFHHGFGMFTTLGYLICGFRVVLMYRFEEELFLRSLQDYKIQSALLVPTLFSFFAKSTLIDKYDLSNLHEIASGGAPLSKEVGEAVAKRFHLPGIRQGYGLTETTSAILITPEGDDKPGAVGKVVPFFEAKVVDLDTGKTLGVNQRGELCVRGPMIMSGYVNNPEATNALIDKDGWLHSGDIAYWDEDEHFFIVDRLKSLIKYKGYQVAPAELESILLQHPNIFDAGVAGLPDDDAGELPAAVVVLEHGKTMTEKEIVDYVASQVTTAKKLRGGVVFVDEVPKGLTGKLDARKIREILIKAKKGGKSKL
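Biochemical qHTS of compounds, final roughly 60 µM downward over six points, against 10 nM purified firefly luciferase using Km concentrations of substrates (10 uM D-luciferin, 10 uM ATP) in Tris acetate pH 7.5 buffer; luminescence output.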
Rab9 promoter act: qHTS Assay for Rab9 Promoter Activators | AID 485297, 2010 | Potency, µM (series often up to 9.22 µM), inactives show at the top dose activation, negative = inhibition, usual class: activators | Huh7 Rab9 promoter-luciferase reporter, luminescence, 24 h | 2.8% of 320,000 active; note: % of control where 0% means no effect; nearly all actives have a fitted effect of over 60% in size
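Steps: seed 1500 Huh7 Rab9-luc cells per well, rest 2 h at 37 °C; add compound in DMSO; incubate 24 h; add luciferase reagent, 10 min ambient; read luminescence.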
ELG1 repair inh: qHTS screen for small molecules that inhibit ELG1-dependent DNA repair in human embryonic kidney (HEK293T) cells expressing luciferase-tagged ELG1; Potency, µM (series often up to 46.1 µM), for the others: at the top dose activity change, negative = inhibition, actives largely listed as inhibitors; 2.3% of 330,000 active; HEK293T ELG1-luciferase reporter, luminescence, 16 h; DNA damage induced by 5-fluorouridine; note: % is set by controls: 0 for no effect and ±100 for the full control effect; nearly all actives have a fitted effect of over 55% in size
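Overnight (16 hr) co-exposure of 2,000 cells/well to 5-fluorouridine and compound at 37 °C preceded detection. Luciferase was quantified via ONE-Glo luminescence; loss of signal denotes inhibition.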
NPC1 prom act: qHTS Assay for NPC1 Promoter Activators | Huh7 NPC1 promoter luciferase reporter, 24 h | Potency, µM (doses to about 9.22 µM), inactives show at the top dose activation, most hits filed as activators | 2.4% of 320,000 active; note: % of control where 0% means no effect; nearly all actives have a fitted effect of over 60% in size
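In 1536-well qHTS, Huh7 cells harboring an NPC1 promoter–luciferase construct received compound for 24 h; activation was quantified by luminescence following luciferase reagent addition.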
Starred values were filed as active, the others as inactive; ? = inconclusive; . = no result shown; [ ] = dose if it differs, or a comment. In the library only some 9.3% were active in any assay of this set; here they are far more common. Calls come from the whole dose curve; as a rule, active = well fitted curve in the direction sought with a large enough effect; inconclusive = small, poorly fitted or top-dose-only effect, or another doubt; inactive = no such curve, though single readings can be large; an effect the other way counts as inactive or inconclusive. Potency is the fitted concentration of half-maximal effect.

SMILES	ELG1 genotox	SMN2 splice up	FLuc modulator	Rab9 promoter act	ELG1 repair inh	NPC1 prom act
CN1CCN(c2ccccc2NC(=O)c2ccc(-c3cccc([N+](=O)[O-])c3)o2)CC1	-5%	-1%	1%	1%	?	0%
Cc1ccc2[nH]c3c(N4CCc5ccccc5C4)ncnc3c2c1	-16%	-37%	?	-21%	?	-22%
Nc1[nH]n(-c2ccccc2)c(=O)c1N=Nc1ccccc1	21µM*	.	5.4µM*	3.5µM*	?	2.5µM*
CN(C)c1ccc(C(=O)Nc2cccc(S(=O)(=O)NC3=NCCCCC3)c2)cc1	9%	.	.	26%	?	17%
C=CCn1c(SCC(N)=O)nnc1-c1ccccc1O	-6%	.	-1%	11%	-7%	-1%
COc1ccc(-n2c(N)c(C(=O)NCC3CCCO3)c3nc4ccccc4nc32)c(OC)c1 (centres undefined)	-4%	1%	4%	1%	-20%	-15%
Cc1c(C(=O)Nc2ccc3c(c2)OCCO3)oc2ccc(Br)cc12	?	.	5.4µM*	?	?	19%
COCCN(C(=O)c1ccco1)c1nc(-c2ccccc2)cs1	3%	.	-19%	24%	20%	22%
COc1cccc(C(=O)Nc2ccccc2N2CCCC2)c1	-1%	-18%	3%	-6%	-5%	0%
O=c1[nH]nnc2sc3c(c12)CCCC3	-12%	10%	-3%	4%	13µM*	0%
O=C(NC(=S)Nc1ccc(N2CCOCC2)c(Cl)c1)c1cccs1	3%	-9%	19µM*	?	-6%	?
COc1ccc(OCC(=O)NNc2c3ccccc3nc3ccccc23)cc1	-8%	-47%	?	-27%	?	-23%
O=C1CSC2=NCN(c3ccc4c(c3)OCO4)CN12	?	?	?	2%	?	10%
COc1ccc(-c2csc(NC(=O)c3cccc(N4C(=O)CCC4=O)c3)n2)cc1C	-6%	.	11µM*	0%	-1%	1%
Cc1csc(C(C#N)C(=O)c2cc3ccccc3o2)n1 (centres undefined)	?	11µM*	1.3µM*	2.8µM*	?	2.8µM*
COc1cc(/C=N/Nc2ccc(Cl)c(C(=O)O)c2)ccc1OC(=O)c1ccc(F)cc1	?	.	?	?	?	2.8µM*
COc1ccc2nc(Nc3nc(CSc4nnc(C)s4)cc(=O)[nH]3)nc(C)c2c1	4%	-29%	?	-7%	8%	-4%
Cc1cc(Cl)ccc1OCC(=O)NNC(=O)c1ccco1	?	.	9.5µM*	26%	?	10%
Cc1nnc(SCCn2c(N3CCC(Cc4ccccc4)CC3)nc3c2c(=O)[nH]c(=O)n3C)s1	-9%	.	-1%	-5%	9.2µM*	-1%
Cc1ccc(NC(=O)CN2C(=O)COc3ccc(S(=O)(=O)NC4CCCC4)cc32)cc1N(C)C	.	.	1%	.	.	.
COc1ccc(-c2sc3ccc(OC)cc3c2-c2ccc(O)cc2)cc1	-9%	.	.	.	23µM*	.
COc1ccc(Cn2cccc(NC(=O)Nc3ccc(F)cc3)c2=O)cc1	-7%	.	?	-13%	?	-7%
CCCCN(C(=O)CSc1nnnn1C)c1c(N)n(Cc2ccccc2)c(=O)[nH]c1=O	0%	.	5%	-4%	-10%	-3%
CCN(C(=O)COc1cc(=O)n(CC)c2ccccc12)c1cc(Cl)ccc1OC	-12%	-7%	-1%	4%	21µM*	-4%
Cc1ccc(N(C(=O)CNC(=O)c2ccco2)C(C(=O)NC2CCCC2)c2ccncc2)cc1C (centres undefined)	-3%	.	2%	1%	0%	2%
SMILES	ELG1 genotox	SMN2 splice up	FLuc modulator	Rab9 promoter act	ELG1 repair inh	NPC1 prom act
O=CN1Cc2ccccc2-c2ccccc2C1	-3%	.	-1%	0%	10%	-4%
CC(C)CNC(=O)c1cccc(NC(=O)COc2ccc([N+](=O)[O-])cc2)c1	-13%	.	?	-24%	21µM*	-5%
Cc1nc2c(ccc3nc(NC(=O)c4ccc(S(=O)(=O)N(C)C)cc4)sc32)s1	2%	19%	2.7µM*	2%	-27%	-3%
O=C(O)c1cccc(COc2ccc3c(c2)CCC3)c1	?	.	0.067µM*	3.2µM*	?	3.5µM*
Cc1ccnc2nc(C(=O)OCC(=O)NC(=O)NCc3ccco3)nn12	0%	10%	-1%	-2%	0%	-2%
O=C(Nc1ccc(Br)cn1)c1cccc(-c2cc3ccccc3oc2=O)c1	?	11µM*	12µM*	4µM*	?	1.8µM*
CCC1CCc2sc(C(=O)NCC3CCCO3)cc2C1 (centres undefined)	?	.	5.4µM*	1.8µM*	?	2.8µM*
CCC(=O)c1ccc(CCCCCC(=O)O)s1	12%	.	9.5µM*	4%	?	13%
COc1cc(C(=O)NCC(=O)N2CCN(S(=O)(=O)c3ccccc3)CC2)cc(OC)c1OC	2%	.	-1%	-1%	-2%	0%
CSc1ccc(Cl)c(C(=O)Nc2ccc(Cl)cn2)c1	-4%	.	-10%	-11%	-14%	-13%
COc1ccc(Nc2cccc(Cl)c2)c(C(=O)O)c1	-1%	?	7%	-2%	6%	-3%
CCN(c1ccc(C)cc1C)S(=O)(=O)c1nnc(NC(=O)CC(C)C)s1	.	.	1%	.	.	.
C(=N\NCc1ccccc1)/c1ccc2ncccc2c1	2.6µM*	.	4.3µM*	1.6µM*	?	1.1µM*
O=C(CCC1CCCN(C(=O)COc2ccccc2)C1)N1CCN(c2ccccn2)CC1 (centres undefined)	-9%	.	4%	-12%	21µM*	-2%
CCOC(=O)C1CCN(C(=O)CNC(=O)c2nn(-c3ccc(OC)cc3)c(=O)c3ccccc23)CC1	-3%	.	2.7µM*	26%	?	24%
CS(=O)(=O)Oc1ccc2c(c1)O/C(=C\C=C\c1ccccc1)C2=O	1%	.	7.6µM*	-1%	3%	7%
O=C(COC(=O)c1cccs1)Nc1ccccc1C(F)(F)F	-6%	.	1%	-2%	-8%	0%
CS(=O)(=O)c1ccc(-c2sc3cc4c(cc3c2C(=O)NN2CCOCC2)OCO4)cc1	-1%	.	.	.	4%	.
